# Test system: LXRb homodimer (NR concentration 270 nM)
# Assay: PBM binding z-score (relative to random genomic background probes); higher = stronger binding; sequences stand for … in GC…GCGATTGACAGCGTAGAATGAAGG
# Procedure, shortened: (§1)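 Scanned fluorescence from custom Agilent 4×180K protein-binding microarrays was regression-normalized. Binding z-scores use random background probes as reference. Ligand-free nuclear receptor dimers were incubated on the arrays for 1 h and detected with antibodies against each partner (one per run).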
row,Sequence,PBM binding z-score
1,ATTCGGAGGACAAAGGTCAGAGCTACGCCAGTGA,0.763
2,GGAACGAGGGCAAGTTGATGGCAGAGTTTGATGG,-0.434
3,AGTCAAAGTTCACTAGGTCACGTAAGATTCAGCT,1.45
4,TCTTGTAGATCAGGAGGTTAAGAAAGCTGGCCAA,-0.475
5,TAGCCTAGGTCAGATCGGTCCAGTATACGCTATA,-0.111
6,ATCTCTAGGTAACCAAGTTCAGGGAATGCCGAAC,0.621
7,TCGAGTAGGTTAGGGGCGTTCAGAATGGCGTCGA,-0.227
8,TCATATAGGTAAACAGGGGAAAGTCCGTAAGTTA,-0.0206
9,ACTATTAGTTGAGACGAGGGCAACCTATAGGTTG,0.336
10,CCTACTGGGCCATCAGGCCATTGATATCAACGTT,-0.678
11,TCTCGGAGCACACGAAGGTCAGAGCTTTCCAGAG,-1.73
12,ATCTCTAGGTAACCAAGTTCAATGAATGCCGAAC,1.25
13,TGGATGAGGTTAAAGATCAGGGAACGTGGCGTCG,1.54
14,CTCGAAAGGTCGGTTGAGGTGCGTATACGGATAA,-0.239
15,ATCGAAAGGTCGAGCTGAGTATAGAGAAAGGGAA,0.538
16,ACAGACATGTGAGTGAAGGTAACTCAGCTGGACG,-0.436
17,CAAACTAGGTCACGGAAGGTCAAAGTCGAATGAC,1.71
18,TAGCATAGGTCATTGGGCCAGTATAGTACGCATC,0.541
19,AGTCAAAGTTCATCTAGGTAACGTATGATATGCT,1.5
20,AGAATGAGGTTAAGATGAGGGAAACAGAATACAT,0.124

row,Sequence,PBM binding z-score
1,CCTCCAAGGTCAATGCTAGGTCAGTGAAAGCATT,1.02
2,TCGAGTAGGTTAGGGGCAGTCAGAATGGCGTCGA,-0.416
3,ATCGAAAGGTCGACGAGGTGTGTATACACCGTTT,0.354
4,CCTACTGGGCCATTCAGAGGTCTTTGATCATATG,-0.94
5,ATCGAAACGTCGAGGTGAGTATAGAGAAAGGGAA,-0.471
6,CCCAGCAGGCCAGGGTCACTCAAGCATTTCGCTT,-0.79
7,CTTCCAAGGTCAATGCTAGGTCAGTGAAAGCATT,1.7
8,GGTACGAGGGCATTCGAGTTGATAGCATGGCGAT,-0.742
9,TGTCAAAGTTCAAAGGTAACGTACGTATCCACAC,1.52
10,GGAACGAGAGCAAAGTTGATAGCATCTGTCGACG,-1.1
11,GCTATTAGTTGAAAGGGCAACCAAATGATTCTCG,-0.0517
12,ATATGTAGGTTACAACCGGGTCATTCAGGCTATG,0.715
13,TCTTGTAGATCAACAGGGGGTTAAGAAAGATCGA,8.09
14,CCTACTGGGCCAAAAAGCTCATTGATGCCGATAA,-1.22
15,AGTCAAAGTTCAGGACGAGTTAACGTAAAGCACG,0.173
16,TGAATGAGGTTAAAGATTAGGGAACGTGGCGTCG,0.449
17,CAAACTAGGTCCCGAAAGGTCAAAGTCGAATGAC,1.82
18,CCAAGTTGGTCAGGAGGTCACACACCGGATATGA,0.316
19,AGTCAAAGTTCAGGACGATGTAACGTAAAGCACG,0.134
20,GCAACGAGGGCAAAGTTGATAGCATCTGTCGACG,-0.643

# Test system: PPARa:RXRa (NR concentration 270 nM, RXRa partner concentration 90 nM)
# Assay: as above
# Procedure, shortened: as §1
row,Sequence,PBM binding z-score
1,ATTCGGAGGACAAAGGTCAGAGCTACGCCAGTGA,4.9
2,GGAACGAGGGCAAGTTGATGGCAGAGTTTGATGG,1.55
3,AGTCAAAGTTCACTAGGTCACGTAAGATTCAGCT,6.04
4,TCTTGTAGATCAGGAGGTTAAGAAAGCTGGCCAA,1.46
5,TAGCCTAGGTCAGATCGGTCCAGTATACGCTATA,1.74
6,ATCTCTAGGTAACCAAGTTCAGGGAATGCCGAAC,1.28
7,TCGAGTAGGTTAGGGGCGTTCAGAATGGCGTCGA,0.892
8,TCATATAGGTAAACAGGGGAAAGTCCGTAAGTTA,1.61
9,ACTATTAGTTGAGACGAGGGCAACCTATAGGTTG,0.29
10,CCTACTGGGCCATCAGGCCATTGATATCAACGTT,0.569
11,TCTCGGAGCACACGAAGGTCAGAGCTTTCCAGAG,1.7
12,ATCTCTAGGTAACCAAGTTCAATGAATGCCGAAC,1.76
13,TGGATGAGGTTAAAGATCAGGGAACGTGGCGTCG,4.13
14,CTCGAAAGGTCGGTTGAGGTGCGTATACGGATAA,2.3
15,ATCGAAAGGTCGAGCTGAGTATAGAGAAAGGGAA,4.36
16,ACAGACATGTGAGTGAAGGTAACTCAGCTGGACG,-0.3
17,CAAACTAGGTCACGGAAGGTCAAAGTCGAATGAC,6.26
18,TAGCATAGGTCATTGGGCCAGTATAGTACGCATC,5.41
19,AGTCAAAGTTCATCTAGGTAACGTATGATATGCT,4.97
20,AGAATGAGGTTAAGATGAGGGAAACAGAATACAT,3.52

row,Sequence,PBM binding z-score
1,CCTCCAAGGTCAATGCTAGGTCAGTGAAAGCATT,5.22
2,TCGAGTAGGTTAGGGGCAGTCAGAATGGCGTCGA,1.11
3,ATCGAAAGGTCGACGAGGTGTGTATACACCGTTT,4.22
4,CCTACTGGGCCATTCAGAGGTCTTTGATCATATG,0.481
5,ATCGAAACGTCGAGGTGAGTATAGAGAAAGGGAA,-0.00336
6,CCCAGCAGGCCAGGGTCACTCAAGCATTTCGCTT,2.8
7,CTTCCAAGGTCAATGCTAGGTCAGTGAAAGCATT,5.14
8,GGTACGAGGGCATTCGAGTTGATAGCATGGCGAT,0.926
9,TGTCAAAGTTCAAAGGTAACGTACGTATCCACAC,5.75
10,GGAACGAGAGCAAAGTTGATAGCATCTGTCGACG,2.02
11,GCTATTAGTTGAAAGGGCAACCAAATGATTCTCG,2.45
12,ATATGTAGGTTACAACCGGGTCATTCAGGCTATG,4.68
13,TCTTGTAGATCAACAGGGGGTTAAGAAAGATCGA,2.75
14,CCTACTGGGCCAAAAAGCTCATTGATGCCGATAA,-0.251
15,AGTCAAAGTTCAGGACGAGTTAACGTAAAGCACG,3.38
16,TGAATGAGGTTAAAGATTAGGGAACGTGGCGTCG,3.74
17,CAAACTAGGTCCCGAAAGGTCAAAGTCGAATGAC,5.54
18,CCAAGTTGGTCAGGAGGTCACACACCGGATATGA,4.43
19,AGTCAAAGTTCAGGACGATGTAACGTAAAGCACG,3.05
20,GCAACGAGGGCAAAGTTGATAGCATCTGTCGACG,3.7

# Source: the supplement of paper PMC6555819
